A short description of this assay: PubChem AID 588753. To be noted: Ricerca radioligand binding panel, % inhibition, at 10 µM, stronger effect = higher value.

Active and inactive are the calls of the source. How the calls were made is not given here.

Take `C[C@@H](NC(=O)c1ccc(C#Cc2cccc(F)c2)cn1)C(C)(C)O`: the inhibition was 8% (inactive). In addition, the inhibition (L-type Ca channel DHP site) was 22%. Further, the inhibition (NMDA phencyclidine site) was found to be 25%. In addition, where the note is “adenosine A2a binding”, the inhibition stood at 12%. Also, the inhibition (adrenergic alpha1A binding) is 18%. The inhibition (dopamine transporter binding) worked out at 8%. Moreover, the inhibition (hERG binding) was -2%. In addition, the inhibition (leukotriene CysLT1 binding) came to 17%. Besides, the inhibition (norepinephrine transporter binding) was 9%. Further, under “purinergic P2XY binding”, the inhibition came out at 24%. Also, where the note is “serotonin 5-HT2B binding”, the inhibition stood at 36%. In addition, the inhibition (serotonin transporter binding) amounted to 6%. Besides, the inhibition (sigma 1 binding) was determined as 31%.

One may read the inhibition as the drop in the measured response relative to a control, in per cent.

For the origin of these results see PubChem BioAssay AID588753 (Vanderbilt Specialized Chemistry Center, 2011).
